Assay results taken from PubChem BioAssay AID1835 (Johns Hopkins Ion Channel Center, 2009).
Screen size: about 2,400 compounds; about 750 (31%) were called active. This is one part of the list. Values without a mark were called inactive.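 How the source made its calls: active means median signal gain over dofetilide-blocked control wells reaching their mean plus 3 SD, so readout 1 at least 0; inactive means the rest.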

What follows are compounds tested against Voltage-gated inwardly rectifying potassium channel KCNH2 (Homo sapiens) (UniProt Q12809) (assay: modulators restoring hERG flux under dofetilide – cell-based, thallium flux, duplicate retest, dofetilide IC70, confirmation (AID 1835)). Conditions: hERG cell line, FluxOR thallium flux, dofetilide-blocked; at 10 µM; active compounds read high.
Chain of Voltage-gated inwardly rectifying potassium channel KCNH2 (Homo sapiens) (Q12809 whole entry, looked up): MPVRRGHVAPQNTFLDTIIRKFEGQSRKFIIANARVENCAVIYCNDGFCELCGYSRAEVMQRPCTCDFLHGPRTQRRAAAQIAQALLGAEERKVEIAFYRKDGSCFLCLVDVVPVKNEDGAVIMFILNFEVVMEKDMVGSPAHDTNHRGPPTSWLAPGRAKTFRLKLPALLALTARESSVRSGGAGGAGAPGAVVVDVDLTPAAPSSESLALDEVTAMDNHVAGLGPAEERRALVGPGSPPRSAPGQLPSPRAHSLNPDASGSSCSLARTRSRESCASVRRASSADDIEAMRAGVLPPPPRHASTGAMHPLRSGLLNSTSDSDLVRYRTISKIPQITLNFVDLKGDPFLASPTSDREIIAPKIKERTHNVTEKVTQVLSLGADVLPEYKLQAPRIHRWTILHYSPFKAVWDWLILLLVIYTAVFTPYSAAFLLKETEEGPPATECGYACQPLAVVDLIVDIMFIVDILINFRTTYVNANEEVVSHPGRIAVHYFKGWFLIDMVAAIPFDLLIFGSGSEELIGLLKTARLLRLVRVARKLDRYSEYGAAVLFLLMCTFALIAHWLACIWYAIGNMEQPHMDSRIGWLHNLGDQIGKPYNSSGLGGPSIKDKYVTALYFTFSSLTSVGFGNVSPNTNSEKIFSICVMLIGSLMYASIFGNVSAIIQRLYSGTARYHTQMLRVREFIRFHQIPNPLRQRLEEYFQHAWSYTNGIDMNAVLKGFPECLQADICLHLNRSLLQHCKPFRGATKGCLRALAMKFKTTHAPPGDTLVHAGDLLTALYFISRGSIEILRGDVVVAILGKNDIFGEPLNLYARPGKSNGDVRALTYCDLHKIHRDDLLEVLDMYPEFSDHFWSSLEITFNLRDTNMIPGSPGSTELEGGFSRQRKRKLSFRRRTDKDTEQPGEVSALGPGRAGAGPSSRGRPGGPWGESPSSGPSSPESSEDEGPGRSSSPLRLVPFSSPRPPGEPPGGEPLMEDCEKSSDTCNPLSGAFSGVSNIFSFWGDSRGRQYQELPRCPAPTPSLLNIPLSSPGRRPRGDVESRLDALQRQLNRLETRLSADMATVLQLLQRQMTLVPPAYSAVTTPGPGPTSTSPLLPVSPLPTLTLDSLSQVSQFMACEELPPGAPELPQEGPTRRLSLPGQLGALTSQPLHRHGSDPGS
Compound `CN(Cc1cnn(C)c1)C(=O)C1CCC(=O)N(Cc2cccc(C(F)(F)F)c2)C1` (stereo not given) has an activity increase over dofetilide control, less the hit threshold of -10%. With `Cc1ccc(NC(=O)c2ccc(CNS(=O)(=O)c3cccc(C(F)(F)F)c3)cc2)cc1` the activity increase over dofetilide control, less the hit threshold was -1%. With `CCCn1c(O)c(N=NC(=O)c2ccco2)c2ccccc21` the activity increase over dofetilide control, less the hit threshold was 17% (active). In the case of `N#Cc1cccc(NC(=O)c2nc(-c3ccccc3)n(-c3ccccc3)n2)c1`, the activity increase over dofetilide control, less the hit threshold is reported as -18%. `Cc1ccc(C(=O)CC(=O)COc2ccc(Cl)cc2C)cc1` was tested, and the activity increase over dofetilide control, less the hit threshold was 24% (active). Work on `CN(CC(=O)Nc1nc2ccccc2s1)S(=O)(=O)c1ccc(Cl)cc1` yielded an activity increase over dofetilide control, less the hit threshold of -17%. For `CC1(C)CC(=O)c2c(nn(-c3ccccc3)c2-c2ccncc2)C1`, the activity increase over dofetilide control, less the hit threshold was -7%. Work on `Cc1nc(-c2nc(-c3c(C(=O)NNC(=O)c4ccc(Cl)cc4)noc3C)cs2)cs1` yielded an activity increase over dofetilide control, less the hit threshold of -17%. `CCC(=O)NC(c1cccs1)c1ccc2cccnc2c1O` (stereo not given) showed an activity increase over dofetilide control, less the hit threshold of -8%. For `COc1ccc(NC(=O)CCN2C(=O)C3C4C=CC(C4)C3C2=O)cc1` (stereo not given), the activity increase over dofetilide control, less the hit threshold was -14%. Compound `CNC(=O)NC(=O)C(C)N1CCN(C/C=C/c2ccccc2)CC1` (stereo not given) has an activity increase over dofetilide control, less the hit threshold of -16%. `O=C(N/N=C\c1coc2ccccc2c1=O)c1ccco1` gave an activity increase over dofetilide control, less the hit threshold of -24%. `CC(=O)NC(CSC(CC(=O)c1ccco1)c1ccc(C)cc1)C(=O)O` (stereo not given) was tested, and the activity increase over dofetilide control, less the hit threshold was -15%. `CC(=O)c1c(C)nc(C)nc1NC(=O)C(C)C` was tested, and the activity increase over dofetilide control, less the hit threshold was -16%. `CCn1c(O)c(N=NC(=S)NCC2CCCO2)c2ccccc21` (stereo not given) gave an activity increase over dofetilide control, less the hit threshold of -1%. `CCOC(=O)c1c(NC(=S)NC)sc2c1CCCC2` was tested, and the activity increase over dofetilide control, less the hit threshold was 42% (active). In the case of `CCOC(=O)/C(C)=N/NC(=O)c1cccc([N+](=O)[O-])c1`, the activity increase over dofetilide control, less the hit threshold is reported as 3% (active). `Cc1ccc(NS(=O)(=O)c2ccc(NC(=O)c3ccccc3C(=O)O)cc2)cc1C` gave an activity increase over dofetilide control, less the hit threshold of -5%. `COC(=O)Sc1nnc(-c2ccc(Br)cc2)o1` showed an activity increase over dofetilide control, less the hit threshold of -2%. With `COc1ccc(C(=O)NC(=S)N2CCC(C)CC2)cc1Br` the activity increase over dofetilide control, less the hit threshold was 26% (active). `CCOC(=O)c1c(/N=C/C2=C(O)CCCC2=O)sc2c1CCCC2` showed an activity increase over dofetilide control, less the hit threshold of -14%. With `Cc1cc(NC(=O)CSc2ccc3nnc(-c4cccs4)n3n2)no1` the activity increase over dofetilide control, less the hit threshold was -17%. For `CCOc1ccc(-n2c(C)c(C(C)=O)c3cc(O)ccc32)cc1`, the activity increase over dofetilide control, less the hit threshold was -14%. In the case of `CC(C)(C)c1ccc(C(=O)NC(=S)Nc2nc3c(s2)CCCC3)cc1`, the activity increase over dofetilide control, less the hit threshold is reported as 13% (active). `CC1=CC(=O)C(C(C)C)=CC1=NC(=O)c1ccc(C)cc1` was tested, and the activity increase over dofetilide control, less the hit threshold was -36%. In the case of `CCc1ccc(C(C)NC(=O)C2CCCC2)cc1` (stereo not given), the activity increase over dofetilide control, less the hit threshold is reported as 1% (active). In the case of `O=C(CN1C(=O)COc2ccccc21)NCCCN1CCOCC1`, the activity increase over dofetilide control, less the hit threshold is reported as -2%. For `O=C1CN(C(=O)COc2ccccc2F)c2ccccc2N1`, the activity increase over dofetilide control, less the hit threshold was -17%. Compound `CC(C)C(=O)Nc1ccc2c(c1)Cc1cc(NC(=O)C(C)C)ccc1-2` has an activity increase over dofetilide control, less the hit threshold of -3%. With `O=C(O)Cn1cc(CN2CCOCC2)c2ccccc21` the activity increase over dofetilide control, less the hit threshold was -22%. In the case of `C/C(=C/CCC(C)C1CCC2(C)C3CCC4C(C)(C)C(=O)CCC4(C)C3=CCC12C)C(=O)O` (stereo not given), the activity increase over dofetilide control, less the hit threshold is reported as 15% (active). `c1ccc(-c2n[nH]c(-c3ccccn3)n2)cc1` was tested, and the activity increase over dofetilide control, less the hit threshold was 7% (active). `O=C(CSc1nc(-c2ccccc2)nc2ccc(F)cc12)Nc1cccc(C(=O)O)c1` showed an activity increase over dofetilide control, less the hit threshold of -23%. `Cc1cc(S(=O)(=O)NCC(C)C)ccc1OCC(=O)NCc1ccccn1` showed an activity increase over dofetilide control, less the hit threshold of -29%. `C=CCn1c(=S)[nH]c2scc(-c3ccc(C)o3)c2c1=O` was tested, and the activity increase over dofetilide control, less the hit threshold was 72% (active). Work on `c1ccc(-c2csc(Nc3ccc4c(c3)OCCO4)n2)cc1` yielded an activity increase over dofetilide control, less the hit threshold of -17%. Compound `Cc1cc(C)cc(N(C(=O)c2cc3ccccc3oc2=O)C2C=CS(=O)(=O)C2)c1` (stereo not given) has an activity increase over dofetilide control, less the hit threshold of -13%. `CCOC(=O)C1CCCN(C(=O)CN2C(=O)c3ccccc3C2=O)C1` (stereo not given) was tested, and the activity increase over dofetilide control, less the hit threshold was -20%. With `COc1ccccc1NC(=S)NC(=O)c1ccc(-c2ccc(Cl)cc2)o1` the activity increase over dofetilide control, less the hit threshold was 8% (active). `COc1ccc(NC(=O)c2cn(-c3ccccc3)nc2-c2ccncc2)cc1` was tested, and the activity increase over dofetilide control, less the hit threshold was 40% (active). With `O=C(COc1ccccc1)NC(=S)N1CCc2ccccc21` the activity increase over dofetilide control, less the hit threshold was 3% (active). `CCOC(=O)Cc1csc(NC(=S)NC(=O)c2ccc(Cl)cc2)n1` was tested, and the activity increase over dofetilide control, less the hit threshold was 11% (active). `O=C(OCC(=O)N1CCOCC1)c1ccc(Cl)cc1[N+](=O)[O-]` showed an activity increase over dofetilide control, less the hit threshold of -13%. With `C/C(=N\NC(=O)c1ccc(NS(=O)(=O)c2cccs2)cc1)c1ccc2c(c1)OCO2` the activity increase over dofetilide control, less the hit threshold was -17%. In the case of `COc1cccc(C(=O)Nc2cccc(-c3ccc(N4CCOCC4)nn3)c2)c1`, the activity increase over dofetilide control, less the hit threshold is reported as -14%. `O=C(CCN1C(=O)/C(=C\C=C\c2ccccc2)SC1=S)Nc1cccc(C(=O)O)c1` was tested, and the activity increase over dofetilide control, less the hit threshold was 93% (active). With `CCc1ccc2c(c1)c(N=NC1=NC(=O)CS1)c(O)n2CC` the activity increase over dofetilide control, less the hit threshold was 39% (active). `CCC(C)NC(=O)c1c(-c2cc(Cl)c(OC)c(Cl)c2)noc1C` (stereo not given) showed an activity increase over dofetilide control, less the hit threshold of -16%. In the case of `Oc1c(Cl)cc(Cl)cc1/C=N/c1ncn[nH]1`, the activity increase over dofetilide control, less the hit threshold is reported as 15% (active). With `COc1cc(NC(=O)CSc2ncnc3sc4c(c23)CCC(C)C4)c(C(=O)O)cc1OC` (stereo not given) the activity increase over dofetilide control, less the hit threshold was 94% (active).
